Results published in PubChem BioAssay (Tox21).
“And” between values parts separate entries of the source, which are not always exact repeats. Identical values can stand only once. Inconclusive results are not listed. The source made the active and inactive calls. Unless noted, calls follow the shape of the dose curve; as a rule, active = well fitted curve in the direction sought with a large enough effect in the repeat runs; inconclusive = weak or mixed curves; inactive = no such curve, though single readings can be large; an effect the other way counts as inactive or inconclusive. Positions of bridges follow the written chain, without caps; N, C: chain ends. Non-standard residues stand in square brackets, D forms with d. Residues, ends and D or L forms follow the SMILES beside them. *: point of attachment. X1 = CC[C@@H](C)[C@@H](N)C1=N[C@H](C(=O)*)CS1; Dab(CH2SO3H) = N[C@@H](CCNCS(=O)(=O)O)C(=O)O; d(aIle) = CC[C@H](C)[C@@H](N)C(=O)O; X3 = CC[C@@H](C)CCCCC(=O)*; dOrn = NCCC[C@@H](N)C(=O)O; Dab = NCC[C@H](N)C(=O)O

Experiments:
[1] = qHTS assay to identify aromatase inhibitors - cell viability counter screen (AID 743084); conditions: MCF-7 aro ERE viability, CellTiter-Fluor, 24 h; series mostly up to 70.3 µM;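 also: cells stimulated with testosterone during compound exposure; nearly all actives have a fitted effect of over 55% in size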
[2] = target: Aryl hydrocarbon receptor (Homo sapiens) (UniProt P35869); assay: qHTS assay to identify small molecule that activate the aryl hydrocarbon receptor (AhR) signaling pathway (AID 743085); conditions: HepG2 AhR-luc (HG2L7.5c1), luciferase, 24 h; series mostly up to 70.3 µM; also: nearly all actives have a fitted effect of over 15% in size;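 as to activation: HG2L7.5c1 human HepG2 liver cells with stably integrated DRE-driven firefly reporter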
Sequence of Aryl hydrocarbon receptor (Homo sapiens) (P35869 whole entry, looked up): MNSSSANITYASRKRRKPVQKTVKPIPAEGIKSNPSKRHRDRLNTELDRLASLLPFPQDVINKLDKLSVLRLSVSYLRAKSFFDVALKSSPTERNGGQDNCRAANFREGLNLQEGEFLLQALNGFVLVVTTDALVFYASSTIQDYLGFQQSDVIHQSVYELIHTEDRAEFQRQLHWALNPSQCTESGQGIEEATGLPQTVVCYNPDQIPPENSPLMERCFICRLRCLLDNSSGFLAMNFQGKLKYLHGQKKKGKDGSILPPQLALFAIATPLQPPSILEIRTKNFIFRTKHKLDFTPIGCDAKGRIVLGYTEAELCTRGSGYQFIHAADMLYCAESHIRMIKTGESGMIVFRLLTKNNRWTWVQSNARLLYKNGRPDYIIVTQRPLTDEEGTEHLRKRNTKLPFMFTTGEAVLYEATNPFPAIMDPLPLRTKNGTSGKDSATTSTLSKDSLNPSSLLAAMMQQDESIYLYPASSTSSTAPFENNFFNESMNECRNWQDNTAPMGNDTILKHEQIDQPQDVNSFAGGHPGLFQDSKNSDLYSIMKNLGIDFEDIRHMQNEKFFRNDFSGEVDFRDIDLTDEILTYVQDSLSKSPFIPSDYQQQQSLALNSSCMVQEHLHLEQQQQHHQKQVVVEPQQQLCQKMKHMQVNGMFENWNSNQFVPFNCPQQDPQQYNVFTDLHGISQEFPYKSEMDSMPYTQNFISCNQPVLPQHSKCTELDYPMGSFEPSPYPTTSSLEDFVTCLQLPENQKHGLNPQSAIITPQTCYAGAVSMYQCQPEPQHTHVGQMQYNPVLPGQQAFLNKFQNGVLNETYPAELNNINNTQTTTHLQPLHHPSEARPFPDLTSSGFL
In short: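 HepG2 cells (HG2L7.5c1) stably carrying a firefly luciferase reporter driven by 20 dioxin responsive elements were exposed to compound for 24 h at 37C after a 5 h settling period; luminescence rise (ONE-Glo) indicated activation.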

[3] = qHTS assay to identify small molecule that activate the aryl hydrocarbon receptor (AhR) signaling pathway - cell viability counter screen (AID 743086); conditions: HepG2-AhR-luc viability, CellTiter-Fluor, 24 h; series mostly up to 70.3 µM; also: nearly all actives have a fitted effect of over 45% in size
In short: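 HepG2-AhR-luc (HG2L7.5c1) cells, 4000/well, treated 24 h at 37 C with compound; viability measured as CellTiter-Fluor fluorescence after 30 min in the same wells as the luciferase read.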

[4] = target: Peroxisome proliferator-activated receptor gamma (Homo sapiens) (UniProt P37231); assay: qHTS assay to identify small molecule agonists of the peroxisome proliferator-activated receptor gamma (PPARg) signaling pathway (AID 743094; active = well fitted activation curve with a large enough effect in the signal ratio in the repeat runs, not every such curve was filed as active; the % refers to the signal ratio); conditions: HEK293H PPARg-UAS-bla, beta-lactamase FRET ratio, 17 h; series mostly up to 57 µM
Sequence of Peroxisome proliferator-activated receptor gamma (Homo sapiens) (P37231 whole entry, looked up): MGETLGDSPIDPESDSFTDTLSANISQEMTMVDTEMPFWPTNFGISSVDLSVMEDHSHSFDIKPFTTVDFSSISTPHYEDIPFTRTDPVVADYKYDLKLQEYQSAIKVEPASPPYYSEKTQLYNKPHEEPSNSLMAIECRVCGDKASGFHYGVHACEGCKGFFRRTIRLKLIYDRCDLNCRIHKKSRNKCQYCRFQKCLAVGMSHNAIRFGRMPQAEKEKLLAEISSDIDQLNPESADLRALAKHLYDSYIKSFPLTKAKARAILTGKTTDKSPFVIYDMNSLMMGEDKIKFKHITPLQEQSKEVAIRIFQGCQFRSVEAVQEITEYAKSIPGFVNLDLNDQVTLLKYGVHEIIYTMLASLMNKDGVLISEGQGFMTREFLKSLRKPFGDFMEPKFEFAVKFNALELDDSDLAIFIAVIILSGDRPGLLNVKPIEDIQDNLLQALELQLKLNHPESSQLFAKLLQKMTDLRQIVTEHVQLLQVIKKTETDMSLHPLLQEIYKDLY
In short: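 Reporter activation was scored by fluorescence of cleaved LiveBLAzer B/G substrate (1 h, room temperature) in PPARg-bla HEK293H cells previously treated 17 h at 37C with DMSO-dissolved compounds.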

Measured: Potency
Potency is read from the fitted curve at half-maximal effect.

NCC[C@H](O)C(=O)N[C@@H]1C[C@H](N)[C@@H](O[C@H]2O[C@H](CN)CC[C@H]2N)[C@H](O)[C@H]1O[C@H]1O[C@H](CO)[C@@H](O)[C@H](N)[C@H]1O
inactive: [1] | [2] | [3] | [4]

C[C@H](O)CN(C)C
inactive: [1] | [2] | [3] | [4]

NCC(O)CC(=O)O (stereo not given)
inactive: [1] | [2] | [3] | [4]

CCOc1ccc(S(=O)(=O)O)c2cccnc12
inactive: [1] | [2] | [3]

CON=C1C[C@]2(C[C@@H]3C[C@@H](C/C=C(\C)C[C@@H](C)/C=C/C=C4\CO[C@@H]5[C@H](O)C(C)=C[C@@H](C(=O)O3)[C@]45O)O2)O[C@H](/C(C)=C/C(C)C)[C@H]1C
inactive: [1] | [2] | [3]

CCOc1cc(CC(=O)N[C@@H](CC(C)C)c2ccccc2N2CCCCC2)ccc1C(=O)O
inactive: [1] | [2] | [3]

CCOC(=O)COc1ccc2c(=O)cc(-c3ccccc3)oc2c1
inactive: [1] | [2] | [3] | [4]

C[C@]12O[C@H](C[C@]1(O)CO)n1c3ccccc3c3c4c(c5c6ccccc6n2c5c31)CNC4=O
active: [1] 23.7 µM | [2] 531 nM | [3] 18.8 µM

Nc1ccc(N)c([N+](=O)[O-])c1
active: [1] 61.1 µM | [2] 24300 nM

COc1cccc2c1[C@@H]1CN(CCCCn3c(=O)[nH]c4c(sc5ncc(-c6ccccc6)nc54)c3=O)C[C@@H]1CO2
active: [1] 26.6 µM

CO/N=C(\C(=O)N[C@@H]1C(=O)N2C(C(=O)O)=C(C[N+]3(C)CCCC3)CS[C@H]12)c1csc(N)n1
inactive: [1] | [2] | [3] | [4]

CC(C)NCC1CCc2cc(CO)c([N+](=O)[O-])cc2N1 (stereo not given)
inactive: [1] | [2] | [3] | [4]

CC1(C)CCC(NC(=O)[C@@H](N)CCC(=O)O)CC1
inactive: [1] | [2] | [3] | [4]

CCN(CC)CC#CCOC(=O)C(O)(c1ccccc1)C1CCCCC1 (stereo not given)
active: [1] 11.9 µM | [3] 18.8 µM
inactive: [2]

CC1CCCCN1CCCOC(=O)c1ccccc1 (stereo not given)
inactive: [1] | [2] | [3]

CCC(NC(C)C)C(O)c1ccc(O)c(O)c1 (stereo not given)
inactive: [1] | [2] | [3]

CO/N=C(\C(=O)N[C@@H]1C(=O)N2C(C(=O)O)=C(CSc3cnns3)CS[C@H]12)c1csc(N)n1
inactive: [1] | [2] | [3] | [4]

Cc1cc(=O)c(C(=O)N[C@@H](C(=O)N[C@@H]2C(=O)N3C(C(=O)O)=C(CSc4nnnn4C)CS[C@H]23)c2ccc(O)cc2)c[nH]1
inactive: [1] | [2] | [3] | [4]

CC[C@@]1([C@@H]2O[C@@H]([C@H]3O[C@@](O)(CO)[C@H](C)C[C@@H]3C)C[C@@H]2C)CC[C@H]([C@]2(C)CC[C@]3(C[C@H](O)[C@@H](C)[C@@H]([C@@H](C)[C@@H](OC)[C@H](C)C(=O)O)O3)O2)O1 (stereo in doubt)
inactive: [1] | [2] | [3]

CC1(C)C[C@@H]1C(=O)N/C(=C\CCCCSC[C@H](N)C(=O)O)C(=O)O
inactive: [1] | [2] | [3]

C[N+](C)(C)CCOP(=O)(O)OP(=O)([O-])OC[C@H]1O[C@@H](n2ccc(N)nc2=O)[C@H](O)[C@@H]1O
inactive: [1] | [2] | [3] | [4]

CC/C=C\C/C=C\C/C=C\C/C=C\C/C=C\CCCC(=O)O
inactive: [1] | [2] | [3]

C(=C\c1ccncc1)/c1ccccc1
inactive: [1] | [3] | [4]
active: [2] 23.7 µM and 13.3 µM

CNCCC=C1c2ccccc2CCc2ccccc21
inactive: [1] | [2]

CCCCCCCC/C=C\CCCCCCCC(=O)N(CCO)CCO
inactive: [1] | [2] | [3]

C=N[C@@H](C(=O)N[C@@H]1C(=O)N2[C@@H]1SC(C)(C)[C@@H]2C(=O)O)c1ccccc1
inactive: [1] | [2] | [3]

CCC1OC(=O)C[C@@H](O)[C@H](C)[C@@H](O[C@@H]2O[C@H](C)C[C@H](N(C)C)[C@H]2O)[C@@H](CC=O)C[C@@H](C)C(=O)/C=C/[C@]2(C)OC2C1C (stereo not given in full)
inactive: [2]
active: [1] 21.1 µM | [3] 21.1 µM

CO/N=C(\C(=O)N[C@@H]1C(=O)N2C(C(=O)[O-])=C(C[n+]3cccc4c3CCC4)CS[C@H]12)c1csc(N)n1
inactive: [1] | [2] | [3]

CC[C@@H](C)CCCCC(=O)N[C@@H](CCNCS(=O)(=O)O)C(=O)N[C@H](C(=O)N[C@@H](CCNCS(=O)(=O)O)C(=O)N[C@H]1CCNC(=O)[C@H]([C@@H](C)O)NC(=O)[C@H](CCNCS(=O)(=O)O)NC(=O)[C@H](CCNCS(=O)(=O)O)NC(=O)[C@H](CC(C)C)NC(=O)[C@@H](CC(C)C)NC(=O)[C@H](CCNCS(=O)(=O)O)NC1=O)[C@@H](C)O (X3-[Dab(CH2SO3H)]T[Dab(CH2SO3H)][Dab][Dab(CH2SO3H)][dL]L[Dab(CH2SO3H)][Dab(CH2SO3H)]T; lactam 4-C)
inactive: [1] | [2] | [3]

CO[C@H](C(=O)[C@@H](O)[C@@H](C)O)C1Cc2cc3cc(O[C@H]4C[C@@H](O[C@H]5C[C@@H](O)[C@H](O)[C@@H](C)O5)[C@@H](O)[C@@H](C)O4)c(C)c(O)c3c(O)c2C(=O)[C@H]1O[C@H]1C[C@@H](O[C@H]2C[C@@H](O[C@H]3C[C@](C)(O)[C@H](O)[C@@H](C)O3)[C@H](O)[C@@H](C)O2)[C@H](O)[C@@H](C)O1 (stereo not given in full)
inactive: [1]
active: [2] 237 nM

CCc1ncnc2cc(OC)c(OC)cc12
inactive: [1] | [2] | [3]

Nc1c(CC(=O)O)cccc1C(=O)c1ccccc1
inactive: [1] | [2] | [3]

CCCC(CCC)C(=O)OC1C[C@H]2CC[C@@H](C1)[N+]2(C)C (stereo not given in full)
inactive: [1] | [2] | [3] | [4]

CN=C(N)NCCC[C@H](N)C(=O)O
inactive: [1] | [2] | [3]

O=C1c2c(O)cccc2[C@H]([C@@H]2O[C@H](CO)[C@@H](O)[C@H](O)[C@H]2O)c2cc(CO)cc(O)c21
inactive: [1] | [2] | [3] | [4]

CO[C@H]1C[C@@H]2CC[C@@H](C)[C@@](O)(O2)C(=O)C(=O)N2CCCC[C@H]2C(=O)O[C@H]([C@H](C)C[C@@H]2CC[C@@H](O)[C@H](OC)C2)CC(=O)[C@H](C)C=C(C)[C@@H](O)[C@@H](OC)C(=O)[C@H](C)C[C@H](C)/C=C/C=CC=C1C
inactive: [2]
active: [1] 23.7 µM and 26.6 µM | [3] 13.3 µM and 26.6 µM

CC[N+](CC)(CC)CCC(O)(c1ccccc1)C1CCCCC1 (stereo not given)
inactive: [1] | [2] | [3] | [4]

CC(=O)Oc1cc(C(F)(F)F)ccc1C(=O)O
inactive: [1] | [2] | [3] | [4]

CC(C)c1ncc([N+](=O)[O-])n1C
inactive: [1] | [2] | [3] | [4]

O=C(O)/C=C/C(O)c1ccc(Cl)cc1 (stereo not given)
inactive: [1] | [2] | [3] | [4]

CO/N=C(\C(=O)N[C@@H]1C(=O)N2C(C(=O)O)=C(CSc3nc(C)c(CC(=O)O)s3)CS[C@H]12)c1csc(N)n1
inactive: [1] | [2] | [3] | [4]

CC(C)(Oc1ccc(C2CCCc3ccccc32)cc1)C(=O)O (stereo not given)
active: [4] 2.39 µM
inactive: [1] | [2] | [3]

O=C1CC[C@@H](C(=O)N[C@H]2C[C@@H]2c2ccccc2)N1
inactive: [1] | [2] | [3] | [4]

CCOC(=O)[C@H](CCc1ccccc1)N[C@@H](C)C(=O)N1[C@H](C(=O)O)C[C@H]2CCCC[C@@H]21
inactive: [1] | [2] | [3] | [4]

C=CC1=C(C(=O)O)N2C(=O)[C@@H](NC(=O)/C(=N/OCC(=O)O)c3csc(N)n3)[C@H]2SC1 (stereo in doubt)
inactive: [1] | [2] | [3] | [4]

COc1ccc([C@@H]2CC(=O)c3c(O)cc(O[C@@H]4O[C@H](CO[C@@H]5O[C@@H](C)[C@H](O)[C@@H](O)[C@H]5O)[C@@H](O)[C@H](O)[C@H]4O)cc3O2)cc1O
inactive: [1] | [2] | [3] | [4]

CC[C@@H](C)[C@@H](N)C1=N[C@H](C(=O)N[C@@H](CC(C)C)C(=O)N[C@@H](CCC(=O)O)C(=O)N[C@@H](C(=O)N[C@@H]2CCCCNC(=O)[C@@H](CC(N)=O)NC(=O)[C@@H](CC(=O)O)NC(=O)[C@@H](Cc3cnc[nH]3)NC(=O)[C@@H](Cc3ccccc3)NC(=O)[C@@H]([C@H](C)CC)NC(=O)[C@@H](CCCN)NC2=O)[C@@H](C)CC)CS1 (X1-LE[d(aIle)][dK][dOrn][dI][dF][dH][dD][dN]; lactam 4-C)
inactive: [1] | [2] | [3] | [4]

NCCCC[C@H](NC(=O)[C@@H]1CCCN1C(=O)[C@@H]1CSSC[C@H](N)C(=O)N[C@@H](Cc2ccc(O)cc2)C(=O)N[C@@H](Cc2ccccc2)C(=O)N[C@@H](CCC(N)=O)C(=O)N[C@@H](CC(N)=O)C(=O)N1)C(=O)NCC(N)=O
inactive: [1] | [2] | [3] | [4]

O=C(O)COc1ccc(C(=O)c2cccs2)c(Cl)c1Cl
inactive: [1] | [2] | [3] | [4]

CCN(CC)CCOC[C@H]1O[C@@H](O)[C@H](OCCN(CC)CC)[C@@H](O)[C@@H]1O
inactive: [1] | [2] | [3] | [4]

C[C@@H]1C(=O)NC2=Nc3cccc(Cl)c3CN21
inactive: [1] | [2] | [3] | [4]

Cc1onc(-c2c(F)cccc2Cl)c1C(=O)N[C@@H]1C(=O)N2[C@@H]1SC(C)(C)[C@@H]2C(=O)O
inactive: [1] | [2] | [3] | [4]
